Hits are enriched below; roughly 5.9% of the tested compounds scored in any of these assays.
KB-3-1 cytotox: qHTS assay for MDR1-selective chemotherapeutics: Primary screen using the parental adenocarcinoma cell KB-3-1; KB-3-1 viability, CellTiter-Glo ATP luminescence, 72 h; Potency, µM (series often up to 46.1 µM), actives largely listed as cytotoxic; actives 1.4% (n = 400,000); AID 1347075, 2019; note: nearly all actives have a fitted effect of over 60% in size
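Parental KB-3-1 adenocarcinoma cells in phenol-red-free DMEM with 10% FBS were pin-treated with compounds at several concentrations, incubated 72 h at 37 °C, and viability read by CellTiter-Glo luminescence; concentration-effect curves were fitted after normalization.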
HepG2 tox: qHTS for Inhibitors of TGF-b: Cytotox Counterscreen; Potency, µM (top dose mostly 46.1 µM), actives largely listed as cytotoxic; actives 0.76% (n = 410,000); AID 588856, 2011; HepG2 CAGA-GFP viability, ATP luminescence, 18 h
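CellTiter-Glo luminescence gave cytotoxicity after 18 hours at 37 degrees C. The cells were HepG2 CAGA-GFP in 1% FBS DMEM, stimulated with 500 pg/mL TGF-beta after compound addition. %Activity was normalised to no-cell wells (complete cell-killing) and DMSO (no toxicity), and curves were fitted and classified.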
ATXN viability: Viability Counterscreen for Primary qHTS for Inhibitors of ATXN expression. S2 cells (HEK-293 line with an ATXN2-luciferase reporter) viability, CellTiter-Fluor protease fluorescence, 24 h. actives 0.49% (n = 400,000). AID 651635, 2014. Potency, µM (series often up to 56.7 µM), most hits filed as cytotoxic; note: nearly all actives have a fitted effect of over 40% in size
KB-V1 MDR tox: qHTS assay for MDR1-selective chemotherapeutics: Primary screen using the drug-selected MDR subline cells KB-V1. KB-V1 MDR cells viability, CellTiter-Glo, 72 h. Potency, µM (titrated, usually from 46.1 µM), usual class: cytotoxic. actives 3.4% (n = 400,000). AID 1347076, 2019; note: nearly all actives have a fitted effect of over 60% in size
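Compound-treated KB-V1 multidrug-resistant cells, 72 h, 37 degrees C; viability by CellTiter-Glo. Fitted qHTS curves give the values.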
TGFb SMAD3 inh: qHTS for Inhibitors of TGF-b | HepG2 CAGA-GFP TGF-b/SMAD3 reporter, GFP fluorescence, 18 h; TGF-beta stimulated, 500 pg/mL final | Potency, µM (series often up to 46.1 µM), hits mostly inhibitors | actives 1.2% (n = 410,000); note: nearly all actives have a fitted effect of over 65% in size
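Inhibition was scored as loss of TGF-beta-induced (500 pg/mL final, 18 hours, 37 degrees C) GFP in HEPG2 cells carrying a CAGA-GFP reporter, in DMEM with 1% FBS. Well GFP was summed per cell; Activity was normalised to unstimulated and stimulated DMSO wells, then concentration-response fitting.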
ATXN2 expr inh: Primary qHTS for Inhibitors of ATXN expression | HEK-293 ATXN2-luciferase reporter, luminescence, 24 h | Potency, µM (series often up to 57 µM), hits mostly inhibitors | actives 0.72% (n = 360,000) | AID 1745845, 2022; note: nearly all actives have a fitted effect of over 55% in size
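ATXN2-luciferase reporter cells (luciferase flanked by upstream and downstream ATXN2 gene portions) were treated 24 h at 37 °C with compounds at up to 57 uM. SteadyGlo luminescence gave expression; GF-AFC fluorescence gave viability.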
Hits are given with their value; . = inactive; ? = inconclusive; / = not tested or not shown; ! = a repeat was not active; [ ] = remark or other dose. Calls come from the whole dose curve; as a rule, active = well fitted curve in the direction sought with a large enough effect; inconclusive = small, poorly fitted or top-dose-only effect, or another doubt; inactive = no such curve, though single readings can be large; an effect the other way counts as inactive or inconclusive.

SMILES | KB-3-1 cytotox | HepG2 tox | ATXN viability | KB-V1 MDR tox | TGFb SMAD3 inh | ATXN2 expr inh
COc1ccccc1-c1cc(NC(C)=O)c2ncc(-c3cccc(C(F)(F)F)c3)n2c1 | . | 16µM | ? | . | ? | .
C/C(=N\NC(=S)NC(C)C)c1ccccc1 | . | . | . | . | . | .
Cc1c(C)c2cccnc2c2ncccc12 | 6.5µM | . | ? | ? | 10µM | ?
Cc1cc(NC(=O)NC(=O)c2ccccc2NC(=O)C(C)N)ccc1Oc1ncc(Br)cn1 (stereo not given) | 0.23µM | . | ? | 0.73µM | ? | .
O=C(c1cc(-c2ccc(Cl)c(Cl)c2)on1)N1CCCCC1 | . | . | . | 14.6µM | . | .
CCN(CC)S(=O)(=O)c1ccc(OC)c(NC(=O)c2cccc(C)c2[N+](=O)[O-])c1 | . | . | . | . | ? | .
COc1ccc(NS(=O)(=O)c2cccc(NC(=O)c3ccccn3)c2)cc1 | ? | . | . | 10.3µM | ? | /
CCCOc1ccc(F)cc1-c1cc(C(=O)Nc2ccc(C(C)C)cc2)[nH]n1 | ? | . | ? | . | ? | ?
Cc1ccc(-c2nnc(SCC(=O)Nc3ccc4c(c3)oc3ccccc34)n2C)c(Cl)c1 | . | . | . | 2.6µM | . | .
CC(C)CC(=O)NC(=S)Nc1ccccc1N1CCCC1 | . | . | . | . | . | /
O=C(c1cncc(Br)c1)N1CCC(N2CCCC2)CC1 | / | / | / | / | / | .
CC(=O)C1=CCC(c2cccc3ccccc23)N(S(=O)(=O)c2ccc(C)cc2)C1 (stereo not given) | ? | . | . | 10µM | . | .
COc1ccc(/C=N/NC(=O)c2cccc([N+](=O)[O-])c2)cc1OS(=O)(=O)c1ccccc1 | . | . | . | . | . | .
C=CCOc1ccc(C[C@H](N)C(=O)NC[C@H]2O[C@@H](n3cnc4c(N)ncnc43)[C@H](O)[C@@H]2O)cc1 | . | . | . | . | . | .
O=C(COC(=O)Cc1ccccc1F)Nc1cccc(F)c1 | . | . | . | . | . | .
CCCN1CCN(CCCNC(=O)c2ccc3c(c2)sc2nc(-c4ccc(C)cc4)cn23)CC1 | / | . | / | / | ? | /
CCCCC[C@H]1CN(Cc2ccccc2)C(=O)[C@@H]1CC(=O)NCc1ccc(OC)cc1 | ? | . | . | 18.4µM! | 10µM | .
CC(C(=O)c1ccccc1)[n+]1cccc(Cl)c1 (stereo not given) | . | . | / | . | . | /
CC(C)Nc1nc2nonc2nc1Nc1ccccc1 | 18µM | . | . | ? | ? | .
CC(C)OC(=O)c1cc2c(ccn2C)n1CC(=O)N(Cc1ccccc1)c1ccccc1 | ? | . | . | 15µM | ? | .
COCCCN1C(=O)c2[nH]nc(-c3ccccc3O)c2C1c1cccc(Cl)c1 (stereo not given) | 8.2µM | . | ? | 20.6µM | . | .
CC(C)CC(=O)NC(c1ccccc1Cl)c1c(O)ccc2ccccc12 (stereo not given) | ? | . | ? | 21µM | ? | ?
O=C(CCCOc1ccccc1)NC1CCCc2ccccc21 (stereo not given) | . | . | . | 18µM | . | .
Cc1cc(/C=C/c2ccnc3ccccc23)ccc1N(C)C | 7.3µM | . | / | 13µM | . | /
COc1ccc2[nH]c3c4c(ccc3c2c1)C(=O)C=CC4=O | 9.2µM | . | 6.3µM | . | 14µM | 3.5µM
SMILES | KB-3-1 cytotox | HepG2 tox | ATXN viability | KB-V1 MDR tox | TGFb SMAD3 inh | ATXN2 expr inh
CCCCC(Sc1ccc2nnc(-c3ccccn3)n2n1)C(=O)O (stereo not given) | ? | . | / | ? | . | /
CC(C)(C)OC(=O)N1CCC(c2c(C(=O)NCCCN3CCc4ccccc4C3)cnn2-c2ccccc2)CC1 | . | . | / | . | ? | /
COc1ccccc1CN(C)CC(=O)c1c(C)[nH]c2ccccc12 | . | . | / | . | . | /
CCOc1cc(CNc2ccc(N3CCCC3)cc2)cc(Cl)c1OC | ? | . | ? | ? | . | .
Cc1ccc(NC(=O)CSc2ncccn2)cc1F | . | . | . | . | . | /
CCc1ccccc1OCC(=O)N(CC)CC(=O)NCc1ccc(F)cc1 | . | . | . | . | . | /
O=S(=O)(Nc1ccc(Cl)cc1)c1cccc(S(=O)(=O)c2ccc(Cl)c(Cl)c2)c1 | . | . | ? | . | 14µM | ?
O=C(COC(=O)Cc1ccccc1F)Nc1ccc(F)cc1F | . | 3.5µM | . | ? | . | .
CC(Sc1nccn1C)C(=O)Nc1ccccc1C#N (stereo not given) | . | . | . | . | . | .
O=C(Cn1ncc(Cl)c(Cl)c1=O)c1ccc(Cl)cc1 | ? | 17.8µM | ? | ? | ? | ?
C=C1[C@@H](O)[C@H](CC(C)C)N(Cc2ccccc2Br)S1(=O)=O | ? | 10µM | / | . | 8.9µM | .
O=c1oc2ccccc2c(N2CCCCC2)c1CN1CCCC1 | . | . | . | 23.1µM | . | .
